According to ChEMBL document CHEMBL3988442, “University of Dundee, Small-Polar-MMV Screening Library” (2021):
Among all 85,000 compounds or so, about 440 (0.52%) showed an effect of 50% or more. This is one part of a sample in which strong results are shown more often than they occur.

Assay: In vitro enzyme assay to detect hydrolysis of chlorophenol red-beta-D-[…] directly proportional to the number of Toxoplasma stably expressing beta-galactosidase
Type: functional, organism-based, Toxoplasma gondii
Parameters: scale not given: in the data most compounds retested in dose-response had high values

Structure (SMILES)	Percent Effect (50 µM) [%]	Percent Effect (10 µM) [%]
CNCC(C)CNC(=O)c1ccc(C(N)=O)nc1 (stereo not drawn)	-13.42	–
CCOC(=O)NC1CCC(NC(=O)C2CCC2)CC1 (stereo not drawn)	0.5853	–
CCC(OC)c1n[nH]c(=O)n1Cc1cccc(OC)c1 (stereo not drawn)	-6.855	–
Cc1nn(C)cc1C(=O)N1CCOC2(CCCC2)C1	5.531	–
COC(=O)c1[nH]cc(-c2ccccc2)c1N	60.81	–
O=C(Cc1ccccc1)NCc1ccncc1	2.374	–
CC(C)[C@@H]1CN(C(=O)c2ccc(O)cn2)C[C@H]1N(C)C	-13.98	–
Cc1[nH]c2ccccc2c1-c1ccnc(N[C@@H](CO)C(C)C)n1	–	48.14
CNC(=O)[C@@H]1CCCN1	-5.087	–
N#Cc1ccc(N2CCOC2=O)nc1	0.2325	–
O=C(CN1CCNCC1)c1ccccc1Cl	-6.338	–
OC1CCN(c2ccnc(NCCc3ccccc3Cl)n2)CC1	–	-8.745
COCC1CCN(Cc2ccc(NC(C)=O)cc2)C1 (stereo not drawn)	-11.02	–
CN(Cc1ccccc1)C(=O)CN1CCCC(Cn2cncn2)C1 (stereo not drawn)	–	-36.27
Cc1ccccc1-n1cnnc1SCCOCC1CCCO1 (stereo not drawn)	–	-4.234
CCN(CC)CC(N)=O	-6.066	–
CN(Cc1cnn(C)c1)C(=O)CN1CCCC(Cn2cncn2)C1 (stereo not drawn)	–	96.23
CC(C)Nc1oc(-c2ccc(S(=O)(=O)N(C)C)o2)nc1C#N	–	-12.9
O=C1NC(c2cc[nH]n2)Nc2ncccc21 (stereo not drawn)	-9.997	–
CCn1nc(C)c2ncnc(NCCCn3ccnc3)c21	–	9.36
CC(C)(C)OC(=O)NCC1CC(N)C1 (stereo not drawn)	6.843	–
COCCNc1nnc(-c2cnc(C)cn2)s1	–	-7.364
CN(C)C(=O)C1(N)CCCC1	3.679	–
CCCc1cc(C(=O)N2CCOC(C(F)(F)F)C2)no1 (stereo not drawn)	-10.86	–
CCn1nc(C)c2nc(C(C)C)nc(NC)c21	–	39.93
Cc1cccc(C(=O)N2C[C@@H](OCc3ccncc3)[C@@H]3OCCC[C@@H]32)n1.O=C(O)C(F)(F)F.O=C(O)C(F)(F)F	–	-3.452

Structure (SMILES)	Percent Effect (50 µM) [%]	Percent Effect (10 µM) [%]
O=C(NCc1cccnc1)c1cn2cccnc2n1	-2.314	–
COC[C@H]1CCC[C@H]1NC(=O)CCn1cncn1	1.07	–
Cc1cnccc1NCCNC(=O)[C@H]1CCC[C@H](O)C1	-11.82	–
Cc1cccc(C(=O)Nc2c(C(=O)N(C)C)nn(C)c2C)c1	–	18.52
NCC1CCCN(c2ncccn2)C1 (stereo not drawn)	3.495	–
C=C(C)CNC(C(=O)N1CCOCC1)C(C)C (stereo not drawn)	-2.491	–
OCC1CCN(Cc2ccccc2)CC1	-5.201	–
Cc1nnc(NC(=O)N(CCO)C2CC2)s1	-4.304	–
Cc1nn(C)c(C)c1CN(C)C(=O)c1cc(NC(=O)C2CC2)n(C)n1	–	51.38
O=C(NCC(O)C1CC1)c1cccnc1C(F)(F)F (stereo not drawn)	-5.668	–
CC(C)CNC(=O)CSc1n[nH]c(-c2ccccn2)n1	52.47	–
CC(C)C(CN)N1CCN(C)CC1 (stereo not drawn)	18.88	–
NCC1Cc2cc(Oc3cc(F)c(CN4CCCC4)c(F)c3)ccc2O1 (stereo not drawn)	–	54.73
CCCn1ncc(-c2ccnc(NC3CCCc4ccccc43)n2)c1C (stereo not drawn)	–	4.434
COc1ccc(CN(C)C(=O)C2CC2)cc1F	5.333	–
Cc1ccc(C(=O)N2CCN(c3nccs3)CC2)o1	7.068	–
N#Cc1cc(F)c(S(=O)(=O)NCCN)c(F)c1	-7.913	–
CC(O)CN1CCN(C(=O)CN(C)C2CC2)CC1 (stereo not drawn)	3.925	–
CCC(C)C(=O)Nc1nccs1 (stereo not drawn)	-54.41	–
CC1CCCN(Cn2nccc2-c2cccnc2)C1 (stereo not drawn)	7.827	–
CCCn1nc2c(cc1=O)CN(c1ncnc3ccsc13)CC2	–	-2.045
Cc1nc(C)c(C(=O)NCc2ncoc2C)s1	-1.836	–
CCC(C)C(=O)NCCCn1nc(C)cc1C (stereo not drawn)	–	6.68
N#CCC1COc2ccccc2O1 (stereo not drawn)	-13.18	–
CN1CCCN(CC(=O)NCCCc2ncc[nH]2)CC1	-15.47	–
NCCS(=O)(=O)NCc1ccccc1	-6.39	–

Structure (SMILES)	Percent Effect (50 µM) [%]	Percent Effect (10 µM) [%]
Nc1c[nH]nc1C(=O)NCc1cccc(Cl)c1	95.75	–
CC(=O)NC1CCNC1 (stereo not drawn)	26.97	–
CSCC(CCO)NC(=O)Nc1cccc(F)c1 (stereo not drawn)	-3.551	–
CN(C)C(=O)N1CC2(CCOCC2)c2cc(NS(=O)(=O)C3CC3)ccc21	–	-3.564
CCCC(=O)N1CCC(O)(Cn2c(CC)nc3ccccc3c2=O)CC1.Cl	–	-0.06406
CC(=O)c1c(C)nn(CC(=O)Nc2ccc(F)cc2)c1C	–	19.31
COc1ccc(S(=O)(=O)N2C[C@H]3CNC[C@@H](C2)O3)cc1	-2.543	–
NC(=O)C(Cc1ccccc1)NS(=O)(=O)Cc1ccccc1Cl (stereo not drawn)	–	50.03
O=C(NCc1nc(C2CC2)no1)Nc1nncs1	96.18	–
CNC(=O)CN1CCCC(CO)(CCCOC)C1 (stereo not drawn)	5.203	–
CN(C)S(=O)(=O)N(CCCO)c1ccccc1Br	-12.8	–
CC1Sc2ccc(C(=O)N(C)C)cc2NC1=O (stereo not drawn)	-6.489	–
CCN(CC(C)C#N)C(=O)c1ccc(Br)o1 (stereo not drawn)	96.74	–
NC(=O)C[C@@H](N)c1ccc(Cl)cc1	0.4297	–
O=C(NC1CCc2ccc(F)cc21)c1c[nH]nn1 (stereo not drawn)	10.36	–
CC(C)CC(NC(=O)c1ccc(Cl)cc1)C(N)=O (stereo not drawn)	23.98	–
OCC1COCCN(Cc2ccc(C(F)(F)F)nc2)C1 (stereo not drawn)	17.84	–
Cc1cnn(-c2cncc(C(N)=O)c2)c1	–	0.2718
CC(CO)N(C)C(=O)c1cccc2cc[nH]c12 (stereo not drawn)	3.789	–
Cn1cc(NC(=O)CCc2ccccn2)cn1	-11.54	–
Cc1ccc(C(=O)Nc2c(C(=O)N(C)C)nn(C)c2C)cc1	–	18.52
OCCNc1nc2ccccc2s1	92.76	–
Cn1cccc1C(=O)N1C[C@@H](OCc2ccncc2)[C@@H]2OCCC[C@@H]21.O=C(O)C(F)(F)F	–	96.07
CCn1nc(C)c2nc(C(C)C)nc(NCc3ccccn3)c21	–	23.92
COc1ncccc1-c1csc(NCCSC)n1	98.47	–
O=C1CNCN1Cc1ccccc1	2.533	–
